# Test results reported in publication PMC5540273 (PLoS ONE, 2017).
# Experiments:
# Settings in all cases: concentration: 1 μM, replicates: in singlicate; n = 1
# [1] = test system: HIPK2
# [2] = test system: HIPK3
# [3] = test system: HIPK4
# [4] = test system: HPK1
# [5] = test system: HUNK
# [6] = test system: ICK
# [7] = test system: IGF1R
# [8] = test system: T1, IKK-alpha
# T1 construct: gene CHUK
# [9] = test system: T2, IKK-beta
# T2 construct: gene IKBKB
# [10] = test system: T3, IKK-epsilon
# T3 construct: gene IKBKE
# [11] = test system: INSRR
# [12] = test system: INSR
# [13] = test system: IRAK1
# [14] = test system: IRAK3
# [15] = test system: IRAK4
# [16] = test system: ITK
# [17] = test system: JAK1(JH1domain-catalytic)
# [18] = test system: JAK1(JH2domain-pseudokinase)
# [19] = test system: JAK2(JH1domain-catalytic)
# [20] = test system: JAK3(JH1domain-catalytic)
# 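Note: KINOMEscan kinase panel screen.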
Compound,%Inh [1] [%],%Inh [2] [%],%Inh [3] [%],%Inh [4] [%],%Inh [5] [%],%Inh [6] [%],%Inh [7] [%],%Inh [8] [%],%Inh [9] [%],%Inh [10] [%],%Inh [11] [%],%Inh [12] [%],%Inh [13] [%],%Inh [14] [%],%Inh [15] [%],%Inh [16] [%],%Inh [17] [%],%Inh [18] [%],%Inh [19] [%],%Inh [20] [%]
Cn1cc(-c2ccc3c(c2)CCN3C(=O)Cc2cccc(C(F)(F)F)c2)c2c(N)ncnc21 [GSK2606414],0,16,0,6,0,4,0,13,7,4,3,1,0,15,10,12,7,0,34,0
CC(C)(C)OC(=O)NC1CCCN(c2cc(-c3ccc4c(N)n[nH]c4c3)nc(N)n2)C1 (centres unmarked) [GSK2286096],0,12,0,26,5,7,0,0,0,12,0,0,0,0,8,6,6,15,0,0
Clc1cc(Nc2ncnc3cc[nH]c23)ccc1OCc1ccccn1,19,27,0,0,13,18,0,9,20,27,0,3,6,19,2,0,3,35,16,0
CC(C)(C)c1ccc(-n2cnc3c(N)ncnc32)cc1 [SKF-97263],0,6,0,60,14,17,11,0,7,19,6,21,0,7,0,6,7,82,24,0
Fc1ccc(-c2ncn(CCCNCc3ccccc3)c2-c2ccncc2)cc1,23,45,0,8,7,12,4,0,9,10,5,0,24,9,19,21,0,24,36,8
O=c1cc(N2CCOCC2)nc2n(Cc3cccc(Cl)c3)ccn12 [GSK2296823],0,18,0,37,0,19,1,3,17,35,0,0,60,32,16,19,0,0,10,0
Cc1ccc(O)cc1Nc1cc(C(F)(F)F)nc2ccc(-c3ccncc3)cc12 [GW630823],0,0,9,0,3,0,5,0,0,0,0,0,0,56,0,19,0,0,0,0
C[C@@H]1CCN(C(=O)CO)C[C@@H]1N(C)c1ncnc2[nH]ccc12,0,0,0,0,0,0,0,0,0,0,9,0,0,19,0,0,94,21,100,98.8
NC(=O)c1sc(-n2cnc3ccccc32)cc1OCc1ccccc1F [GSK1024306],44,0,24,51,0,0,0,0,2,0,0,0,0,0,0,8,6,0,21,0
CCCc1ccc(S(=O)(=O)NC2CCN(c3ccnc(Nc4ccc(OC)cc4)n3)C2)cc1 (centres unmarked) [GSK1379737],0,8,0,31,10,0,8,36,0,0,0,0,39,0,24,14,34,0,73,0
Cn1ccc2ncnc(Oc3ccc(NC(=O)Nc4cccnc4)c(Cl)c3)c21,4,0,6,11,24,0,16,13,10,0,0,6,0,12,6,11,12,4,0,21
Nc1nccc2scc(-c3ccc4c(c3)CCN4C(=O)Cc3cc(F)ccc3F)c12 [GSK2587663],0,6,0,28,14,0,13,5,0,5,0,0,17,10,7,18,14,0,0,0
Nc1nc(-c2ccccn2)c(-c2ccnc3ccccc23)s1 [GW548057],5,15,0,20,8,7,9,8,0,22,0,0,33,0,0,5,28,5,22,0
Cl.Fc1ccccc1COc1ccc(Nc2ncnc3ccc(-c4nnc(C(F)(F)F)o4)cc23)cc1Cl [GW424170],0,0,0,20,3,0,11,0,0,0,0,0,0,0,0,4,7,0,6,0
COC(=O)c1c(-c2ccccc2)c2cc(Cl)ccc2c(=O)n1Cc1ccc(S(C)(=O)=O)cc1,24,0,0,0,0,32,0,0,0,0,0,5,11,19,9,21,0,0,5,4
Cl.Cn1ccc(-c2cccc(Nc3ccnc4cc(-c5nccs5)ccc34)c2)n1 [GW525701],0,0,0,34,22,11,21,30,11,31,0,0,41,0,15,7,18,0,0,0

Compound,%Inh [1] [%],%Inh [2] [%],%Inh [3] [%],%Inh [4] [%],%Inh [5] [%],%Inh [6] [%],%Inh [7] [%],%Inh [8] [%],%Inh [9] [%],%Inh [10] [%],%Inh [11] [%],%Inh [12] [%],%Inh [13] [%],%Inh [14] [%],%Inh [15] [%],%Inh [16] [%],%Inh [17] [%],%Inh [18] [%],%Inh [19] [%],%Inh [20] [%]
CSc1ccc(NC2=C(c3ccccc3Cl)C(=O)NC2=O)cc1 [SB-342411],0,31,0,0,0,40,6,0,0,44,0,0,0,0,19,4,0,0,0,48
CNc1nccc(-c2c(-c3ccc(F)cc3)ncn2C2CCN(C)CC2)n1 [SB-222903],5,0,0,0,39,0,0,0,0,0,0,5,0,0,0,5,24,5,5,0
CCC(CC)(CC)n1cnc2c(N)ncnc21 [SKF-97620],10,19,8,0,34,32,0,30,8,0,4,0,33,0,0,9,10,0,22,22
Cc1cc(N2CCC(NS(=O)(=O)c3ccc(F)cc3)CC2)nc(Nc2cccc(C#N)c2)n1.O=C(O)C(F)(F)F [GSK1653537],47,0,0,43,25,0,0,12,2,7,0,0,0,0,4,1,7,0,6,0
CCc1nc(-c2cccc(N(C)S(=O)(=O)c3ccccc3)c2)c(-c2ccnc(Nc3ccc(N4CCN(C(C)=O)CC4)nc3)n2)s1 [GSK1645895],0,17,0,35,0,13,0,0,1,39,0,20,11,0,13,0,15,21,0,0
Fc1ccc(Nc2nccc(-c3c(-c4ccc(Cl)cc4)nn4ncccc34)n2)cc1F [GW829058],11,36,19,16,40,25,6,34,29,0,20,19,24,7,0,18,0,12,39,37
CSc1nn2c(=O)cc(N3CCOCC3)nc2n1Cc1cccc(Cl)c1Cl [GSK2347225],0,17,2,25,25,0,0,0,0,28,0,17,0,0,0,13,24,0,18,0
FC(F)(F)c1cc(Nc2nccc(-c3c(-c4ccc(Cl)cc4)nn4ncccc34)n2)ccc1Cl [GW829351],0,0,0,0,67,0,0,0,0,0,0,0,0,0,0,0,0,0,13,0
C[C@H]1CC[C@@H](C(=O)Nc2ccccc2)CN1c1cc(-c2ccc3c(N)n[nH]c3c2)nc(N)n1 [GSK2283293],0,0,0,37,0,0,15,7,0,8,0,0,0,16,0,17,0,0,0,0
FC(F)(F)c1ccc(-c2nn3ncccc3c2-c2ccnc(Nc3cccc(C(F)(F)F)c3)n2)cc1 [GW828205],0,0,11,0,32,0,3,0,0,0,0,0,0,11,0,15,0,5,0,0
O=C(Nc1n[nH]c2nc(-c3ccco3)c(Br)cc12)c1ccc(CN2CCCC2)cc1.O=C(O)[C@H](O)[C@@H](O)C(=O)O [SB-742352],0,0,0,17,0,37,0,0,0,0,0,0,0,0,0,3,0,1,0,0
CNc1nccc(-c2c(-c3ccc(F)cc3)ncn2CCCN2CCOCC2)n1 [SB-222516],0,0,0,0,39,37,2,0,0,0,0,0,6,10,9,4,0,0,8,0
OCCOCCn1ccc2ncnc(Nc3ccc(Oc4cccc(Cl)c4)c(Cl)c3)c21,0,0,0,0,7,0,0,0,0,0,0,0,0,0,0,0,0,38,0,0
COc1ccc(NC(=O)c2ccc(-c3cc(-c4nnc(C)o4)ccc3C)cc2)cc1 [GW595885],0,10,0,24,3,4,0,25,24,0,0,0,37,0,16,6,9,0,12,0
O=C(c1ccc(-c2cc(-c3c[nH]nc3-c3ccccn3)ccn2)cc1)N1CCCC1 [GW792479],0,0,24,20,9,0,0,0,0,0,0,6,0,0,0,0,0,15,0,39
